Source: PubChem BioAssay
Activity calls are given as the source filed them.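 How the source made its calls, unless noted: active means inhibition at or above 50% at 10 µM; inactive means inhibition below 50%.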

Tests used:
[1] = inhibitors of TNFa-induced NFkB p65 translocation, primary screen, imaging, HUVEC, MLSMR starter and 10KST1 sets (AID 438;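 active means inhibition above 20% together with a positive visual image hit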;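 further: compound added about 3h40 before a 20 min TNFalpha stimulation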;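 on inhibition: signal is the nuclear over cytoplasmic p65 intensity ratio per well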); conditions: HUVEC TNFa-induced p65 nuclear translocation; cell count: measured here: nuclei count (cytotoxicity indicator), at 2.08 µM; inhibition: at 2 µM, stronger effect = higher value, 0% TNFa-plus-vehicle, 100% no-TNFa wells
[2] = reduction of polyQ htt aggregates in cells – imaging, exon1htt(103Q)mCFP cells, high-content imaging, primary screen (AID 483;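 active means visual image review flags a hit and inhibition of aggregation exceeds 20%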;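 further: compound exposure lasted 3 days before fixation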;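 on nuclei count: percent of the per-plate median nuclei count of sample wells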); conditions: exon1htt(103Q)mCFP cell line, aggregate imaging, at 2 µM; inhibition of aggregation: stronger effect = higher value; nuclei count: measured here: cell count, toxicity
[3] = endothelial E-selectin expression blockers – imaging, HUVEC, immunofluorescence, MLSMR starter and 10KST1 sets, primary screen (AID 487;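 active means visually confirmed hit in the image check and inhibition above 20%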;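 on inhibition: signal is fraction of cell area covered by stained E-selectin grains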;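 on nuclei count: 100% = median nuclei count of all wells on the same plate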); conditions: HUVEC TNFalpha-induced E-selectin immunofluorescence imaging, at 2 µM; inhibition: stronger effect = higher value; nuclei count: measured here: cell number, toxicity
[4] = target: Voltage-gated potassium channel subunit beta-2 (Rattus norvegicus) (UniProt P62483); assay: inhibitors of rat Kvbeta2 reductase activity – biochemical, NADPH fluorescence, primary screen (AID 622;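 active means fluorescence slope higher than the sample average by over 3 SD, cut at about -0.22 in these data, passing the limit was not always enough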;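 further: slope of raw intensity against log time taken from 70 to 1610 s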); conditions: recombinant KvBeta, 4-cyanobenzaldehyde reduction, at 10 µM, stronger effect = higher value
[5] = target: Voltage-gated potassium channel subunit beta-2 (Rattus norvegicus) (UniProt P62483); assay: enhancers of rat Kvbeta2 NADPH turnover – biochemical, NADPH fluorescence, primary screen (AID 623;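 active means NADPH fluorescence slope more negative than the mean of all samples by about 3 SD, 99.7% confidence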;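 further: fluorescence intensity change per second fitted from 20 to 320 s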); conditions: Recombinant KvBeta, NADPH fluorescence decrease slope, 10 min; at 10 µM; stronger effect = lower value
[6] = target: Alpha-2C adrenergic receptor (Homo sapiens) (UniProt P18825); assay: compounds altering alpha2C-coupled GIRK flux – cell-based, HEK293 alpha2C/GIRK1/2, thallium flux, primary screen (AID 624;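 active means fluorescence slope after compound addition differing from the mean of all screened samples at 99.7% confidence, in either direction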;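 further: slope of fluorescence ratio to pre-addition baseline per second over 15 to 24 s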); conditions: thallium flux BTC fluorescence, at 10 µM, actives lie on both sides
[7] = blockers of RIG-like receptor reporter activation – cell-based, Sendai virus stimulus, luciferase, 10K MLSCN set, TLR/RLR signaling modifier project, primary screen (AID 602276); conditions: HEK293 RL24 IRF3 luciferase reporter, at 10 µM, stronger effect = higher value;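 further: firefly luciferase from ISG56 promoter only with Renilla not read in this screen; 0% = Sendai virus plus DMSO and 100% = medium plus DMSO without virus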
[8] = TLR3 IRF3 reporter activation blockers – cell-based, poly I:C stimulus, luciferase, 10K MLSCN set, primary screen (AID 602277;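 active means inhibition of the reporter signal at or above 50%; inactive means inhibition below 50%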); conditions: HEK293-TLR3 RL24 IRF3 luciferase reporter, at 10 µM, stronger effect = higher value

Voltage-gated potassium channel subunit beta-2 (Rattus norvegicus), sequence (P62483 whole entry, looked up): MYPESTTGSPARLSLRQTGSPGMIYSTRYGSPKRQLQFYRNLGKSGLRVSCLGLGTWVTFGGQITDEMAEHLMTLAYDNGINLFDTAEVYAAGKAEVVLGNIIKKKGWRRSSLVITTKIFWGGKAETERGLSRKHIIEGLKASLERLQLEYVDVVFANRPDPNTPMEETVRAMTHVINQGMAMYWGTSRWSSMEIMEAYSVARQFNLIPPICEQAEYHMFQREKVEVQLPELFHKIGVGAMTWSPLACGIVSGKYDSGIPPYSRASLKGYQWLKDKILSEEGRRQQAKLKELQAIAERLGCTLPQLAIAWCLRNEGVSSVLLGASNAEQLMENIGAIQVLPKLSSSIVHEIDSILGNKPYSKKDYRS
Alpha-2C adrenergic receptor (Homo sapiens), sequence (P18825 whole entry, looked up): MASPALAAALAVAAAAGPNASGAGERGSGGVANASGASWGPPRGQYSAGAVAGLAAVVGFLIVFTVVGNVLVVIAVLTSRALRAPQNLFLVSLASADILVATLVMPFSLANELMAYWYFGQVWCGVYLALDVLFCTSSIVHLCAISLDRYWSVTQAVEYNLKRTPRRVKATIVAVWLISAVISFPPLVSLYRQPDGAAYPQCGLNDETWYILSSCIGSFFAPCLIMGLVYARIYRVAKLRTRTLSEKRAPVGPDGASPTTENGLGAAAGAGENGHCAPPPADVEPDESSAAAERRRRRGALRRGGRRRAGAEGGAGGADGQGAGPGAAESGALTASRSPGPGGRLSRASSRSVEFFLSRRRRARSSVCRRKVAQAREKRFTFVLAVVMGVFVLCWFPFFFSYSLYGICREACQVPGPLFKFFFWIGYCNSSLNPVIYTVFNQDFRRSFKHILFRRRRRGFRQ

Compound	cell count [1]	inhibition [1]	inhibition of aggregation [2]	nuclei count [2] [%]	inhibition [3]	nuclei count [3] [%]	fluorescence slope [4]	NADPH fluorescence slope [5]	slope [6]	inhibition [7]	inhibition [8]
COc1cc2[nH]c(=O)c(C(=O)NCCCN3CCCCC3)c(O)c2cc1OC	637	-24.5% (inactive)	6.2% (inactive)	98.3	15.9% (inactive)	108	-0.583 (inactive)	-5.3e-05 (inactive)	0.00574 (inactive)	-5.59% (inactive)	-9.38% (inactive)
O=C(NC1CCCC1)c1ccc2nc[nH]c2c1	427	10.2% (inactive)	0.8% (inactive)	101	-41.4% (inactive)	114	-0.62 (inactive)	-3.9e-06 (inactive)	0.00786 (inactive)	9.91% (inactive)	13.1% (inactive)
O=C1CC(N2CCN(C3CCc4ccccc4C3)CC2)C(=O)N1c1ccccc1 (centres undefined)	288	4% (inactive)	0.8% (inactive)	88.6	6.6% (inactive)	121	-0.378 (inactive)	-9.9e-05 (inactive)	0.00552 (inactive)	17.3% (inactive)	28.1% (inactive)
O=C(CN1C(=O)CCS(=O)(=O)c2ccccc21)NCc1ccc(F)cc1	529	-7.7% (inactive)	13.4% (inactive)	95.8	-92.3% (inactive)	124	-0.395 (inactive)	-7.6e-05 (inactive)	0.00557 (inactive)	15.3% (inactive)	8.14% (inactive)
COC(=O)c1c(NC(=O)CSc2nnc(-c3cccnc3)n2Cc2ccco2)sc(C)c1C	505	-5.5% (inactive)	24% (inactive)	101	29.5% (inactive)	104	-0.579 (inactive)	-2.7e-05 (inactive)	0.00567 (inactive)	4.42% (inactive)	16.1% (inactive)
COc1ccccc1-c1nnc(NC(=O)c2ccc(S(=O)(=O)N(C)Cc3ccccc3)cc2)o1	391	6.1% (inactive)	9.9% (inactive)	92.8	-6.7% (inactive)	99.4	-0.478 (inactive)	-1.3e-05 (inactive)	0.00777 (inactive)	14.7% (inactive)	25.7% (inactive)
CCOC(=O)C1=C(C)Nc2nnnn2C1c1c[nH]c2ccccc12 (centres undefined)	498	0.6% (inactive)	1.4% (inactive)	47.3	-59.7% (inactive)	101	-0.612 (inactive)	-1.2e-05 (inactive)	0.00469 (inactive)	7.12% (inactive)	8.76% (inactive)
Clc1ccc(C2Nc3ccccc3-n3cccc32)cc1 (centres undefined)	637	-1.6% (inactive)	8.6% (inactive)	109	-44.3% (inactive)	104	-0.301 (inactive)	2.7e-06 (inactive)	0.00628 (inactive)	5.43% (inactive)	18.8% (inactive)
O=C(c1c(F)cccc1F)N(Cc1ccccn1)C1CCCC1	521	-11.2% (inactive)	24.2% (inactive)	110	40.9% (inactive)	87.3	-0.534 (inactive)	2e-06 (inactive)	0.00412 (inactive)	-7.47% (inactive)	-6.01% (inactive)
COc1ccc2[nH]c(=O)c(CN(C(=O)c3ccncc3)C(C)C)cc2c1	438	-6.2% (inactive)	4.6% (inactive)	120	-13% (inactive)	147	-0.448 (inactive)	-5.5e-05 (inactive)	0.00387 (inactive)	8.68% (inactive)	37.7% (inactive)
CCn1c(C(=O)N2CCC(C(=O)N3CCN(c4ccccn4)CC3)CC2)cc2sccc21	663	-12.8% (inactive)	27.4% (inactive)	105	-79.6% (inactive)	121	-0.578 (inactive)	-4.7e-05 (inactive)	0.00642 (inactive)	-5.71% (inactive)	-29% (inactive)
Nc1nc(N2C(=O)C3CC=CCC3C2=O)nn1-c1ccccc1 (centres undefined)	444	20.1% (inactive)	-11.6% (inactive)	109	-23.5% (inactive)	132	-0.474 (inactive)	2.4e-05 (inactive)	0.00364 (inactive)	-8.69% (inactive)	23.3% (inactive)
CC1CCN(CCCNC(=O)c2coc3nc4ccccc4nc23)CC1	311	-0.8% (inactive)	-17.9% (inactive)	110	-33.9% (inactive)	117	-0.351 (inactive)	-3.5e-06 (inactive)	0.00542 (inactive)	-4.6% (inactive)	46.6% (inactive)
Cc1oc(-c2ccccc2F)nc1CS(=O)(=O)CC(=O)NCCCN1CCc2ccccc2C1	649	11% (inactive)	16.1% (inactive)	68.5	27.9% (inactive)	108	-0.508 (inactive)	-5.3e-07 (inactive)	0.00532 (inactive)	10.5% (inactive)	18.8% (inactive)
